The sample as a whole holds a higher share of hits than the screen did.
Tgondii IFNg = T. gondii growth inhibition with IFN-gamma, primary screen, cell-based; Toxoplasma gondii growth in IFN-gamma-treated host cells; stronger effect = lower value; activity change, negative = inhibition, % (concentration not given with the values); 69,000 tested, 3.8% active; in the data active = activity change below about -70%, passing the limit was not always enough;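 note: host cells are HeLa cells infected with Toxoplasma gondii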
Numbers without * were called inactive; i = inactive; ! = not confirmed by another sample.

SMILES	Tgondii IFNg
Cc1ccc(NC(=O)c2cc3cccnc3n(Cc3ccc(Cl)cc3)c2=O)cc1C	37.3
C[C@]12CC[C@@H]3c4ccc(O)c(O)c4CC[C@H]3[C@@H]1CC[C@@H]2O	35.5
O=C(c1ccc2ccccc2c1)C12CN3CN(CN(C3)C1)C2	4.4
O=C(NCC1CCOCC1)c1cnc(Nc2ccc(Cl)cc2Cl)nc1C(F)(F)F	-73.8*
c1ccc(OCC2CC3OCCN(Cc4cccs4)C3C2)nc1 (stereo not given)	-1.8
CCN(CC)c1ccc(C2NCCc3[nH]cnc32)c(O)c1 (stereo not given)	6.8
COc1ccc(N2C(=O)NC(=O)C3(Cc4cccc(F)c4N4CCC(c5ccccc5)CC43)C2=O)cc1 (stereo not given)	-99.3*
CCCCOC(=O)c1ccc(NC(=O)c2cc3cccnc3n(Cc3ccccc3)c2=O)cc1	-41.7
O=C(Nc1ccccc1)C12CCNCC1C2 (stereo not given)	40.4
Cc1cccc(CN2C(=O)C[C@H]3[C@H]2CCN3Cc2cccs2)n1	-92.8*
CCc1nn2c(=O)cc(CN3CCCC4(CNC(=O)O4)C3)nc2s1 (stereo not given)	-2.6
CCc1ccc(NC(=O)c2cc3cccnc3n(Cc3ccccc3)c2=O)cc1	54.4
CN(C)C(=O)CN1CC2CCC1C2Oc1ccccn1 (stereo not given)	73.9
O=C(Nc1cccc(Cl)c1)OC1CN2CCC1CC2 (stereo not given)	-78.0*
CN(C)CCN1C[C@H](OCc2ccccn2)[C@@H]2COC[C@@H]21	-39.6
Cc1ccc(NC(=O)c2c(O)c3cccnc3n(Cc3ccccc3)c2=O)cc1	314.5
COC(=O)C1(Cc2ccccc2)C(=O)CC2CCC1N2Cc1cccc(OC)c1 (stereo not given)	30.8
O=C(NCc1ccc(Cl)cc1)c1cc2cccnc2n(Cc2ccccc2F)c1=O	107.9
O=C(Nc1ccc(Oc2ccccc2)cc1)c1cc2cccnc2n(Cc2ccccc2F)c1=O	44.4
CN(C)C1CC2(CCN(Cc3ccnn3C)C2)C1 (stereo not given)	109.2
C[C@@H]1O[C@@H](O[C@@H]2C[C@@H](O)[C@]3(CO)[C@H]4[C@H](O)C[C@]5(C)[C@@H](C6=CC(=O)OC6)CC[C@]5(O)[C@@H]4CC[C@]3(O)C2)[C@H](O)[C@H](O)[C@H]1O	-81.2*
CCc1ccccc1NC(=O)c1cc2cccnc2n(Cc2ccccc2F)c1=O	0.9
O=C(NCCC(c1ccccc1)c1ccccc1)c1cc2cccnc2n(Cc2ccccc2)c1=O	9.9
Cc1nc(CN2CCC3(CC2)C(=O)N(C)c2ccccc23)cs1	-5.4
CN(C)C(=O)Oc1c(-c2ccccc2)cn(Cc2ccccc2)c(=O)c1-c1ccccc1	-83.6*
SMILES	Tgondii IFNg
Cc1nc(N)nc(C)c1CC(=O)N1CC[C@@H]2CC[C@H](C1)N2C	-6.9
COc1ccc(NC(=O)c2cc3cccnc3n(Cc3ccccc3F)c2=O)c(OC)c1	-7.5
CC1(C)C2CC(=O)[C@]3(C)C(CC[C@@]4(C)[C@H](c5ccoc5)OC(=O)[C@H]5O[C@]543)[C@@]2(C)C(=O)C[C@H]1O (stereo not given in full)	6.5
COc1ccc(OC)c(NC(=O)c2cc3cccnc3n(Cc3ccccc3)c2=O)c1	25.2
COCCN1CCN(C2CCOC2)Cc2cccnc21 (stereo not given)	-13.2
CC(C)(C)OC(=O)NC1CCN(C(=O)c2ccc(Cl)cc2Cl)CC1	-37.8
Fc1cnc(N2CCN3C[C@H](OCC4CC4)C[C@@H]3C2)nc1	-2.7
C[C@@H]1O[C@@H](O[C@@H]2C=C3CCC4C(CC[C@]5(C)[C@@H](c6ccc(=O)oc6)CC[C@]45O)[C@@]3(C)CC2)C(O)C(O)[C@H]1O (stereo not given in full)	-79.7*
CCN1C[C@H]2CN(Cc3nccn3C)C[C@H]2C1=O	-4.4
CCN1CCN(C)C2(CCN(c3cccnc3)CC2)C1=O	-25.6
O=C(NCc1cccc(Cl)c1)c1c(O)c2cccnc2n(Cc2ccccc2)c1=O	-107.0*
Cc1noc(C)c1CN1CC[C@H]2[C@@H]1CCN2CC(=O)N(C)C	3.9
C[C@]12CC[C@H](O)C[C@H]1CC[C@@H]1[C@@H]2CC[C@]2(C)[C@@](O)(c3ccoc3)CC[C@]12O	-2.5
OC(c1ccccc1)(c1ccccc1)c1cnc[nH]1	-62.1
Cc1ccc(NC(=O)c2cc3cccnc3n(Cc3ccccc3F)c2=O)cc1F	49.2
O=c1[nH]c2ccccc2n1C1CCN(CCCC(c2ccc(F)cc2)c2ccc(F)cc2)CC1	-94.6*!
O=C(CCC(F)(F)F)N1CCCC2(CCNC2)C1 (stereo not given)	-0.7
Fc1ccc(C(OCCN2CCCC2)c2ccc(Br)cc2)cc1 (stereo not given)	-62.0
CC(C)CNC(=O)c1cc2cccnc2n(Cc2ccccc2)c1=O	-94.5*
CCc1nc(C)cc(NCCC23CCCN2CCC3)n1	-3.5
COc1ccc(CN2C3CCC2CC(O)(Cn2ccc4ncccc42)C3)cc1OC (stereo not given)	-22.9
CSc1ccc(C(=O)N[C@H]2c3ccccc3[C@@H]3CNC[C@H]32)s1	-0.7
COc1ccccc1CCNC(=O)c1cc2cccnc2n(Cc2ccc(F)cc2)c1=O	-45.3
c1ccc2c(c1)[nH]c1cnccc12	29.1
O=C(NC1CCCC1)c1cc2cccnc2n(Cc2ccccc2)c1=O	17.5
SMILES	Tgondii IFNg
CCN1C[C@]23CNC[C@@H](C[C@H]2S1(=O)=O)O3	26.3
O=C(NCc1ccc(Cl)cc1)c1c(O)c2cccnc2n(Cc2ccccc2)c1=O	-98.3*
COc1ccc(C)cc1NC(=O)c1c(O)c2cccnc2n(Cc2ccccc2)c1=O	45.3
COCCN1CCN(C)C2(CCN(Cc3ccncc3)CC2)C1=O	-22.4
O=C(Nc1ccc2c(c1)OCCO2)c1cc2cccnc2n(Cc2ccccc2)c1=O	i
COCCN1CCC2OCCCC2(COc2cccnc2)C1 (stereo not given)	-0.2
CN(C)C(=O)Oc1cc(=O)n(C)c2ccccc12	-21.1
CCN1C[C@H]2[C@H](OC)CCN(C(=O)c3ncccn3)[C@H]2C1	171.1
Cc1nccc2c1[nH]c1ccccc12	0.5
COc1ccc(OC)c(/C=C/C(=O)C2C(=O)NC34CCCCC3C2c2ccccc2O4)c1 (stereo not given)	-73.6*
CCOP(=S)(OCC)Oc1nc(Cl)c(Cl)cc1Cl	-75.8*!
O=C(NCc1ccc(Cl)cc1)c1cc2cccnc2n(Cc2ccccc2)c1=O	-66.3
CN(C)c1ccc(-c2nccn2CCc2cnc[nH]2)cn1	3.2
Cn1cc(C(=O)C(=O)N[C@H]2CN3CCC2CC3)c2ccccc21	-79.7*!
O=C(NCc1ccc(F)cc1)c1cc2cccnc2n(Cc2ccc(Cl)cc2)c1=O	-37.0
Cc1ccnc(CC(C)N(C)Cc2ccc(CN(C)S(C)(=O)=O)o2)c1 (stereo not given)	-27.9
Cn1ccc(CN2CCCC3(CC(Oc4cccnc4)CO3)C2)n1 (stereo not given)	i
CCOC1C2CCC1N(Cc1cnn(C)c1)C2 (stereo not given)	43.1
CC(=O)Nc1ccccc1NC(=O)CNC(C)Cc1ncccc1C (stereo not given)	-32.9
O=C(N[C@H]1CN2CCC1CC2)c1ccc(Cl)cc1	-23.3

High-throughput results from PubChem BioAssay.
